According to article PMC7862700, “An all-to-all approach to the identification of sequence-specific readers for epigenetic DNA modifications on cytosine”:

Assays:
Assay in all cases: DAPPL (digital affinity profiling via proximity ligation, sequencing); 10 mM Tris-HCl pH 7.5, 50 mM NaCl, 1 mM DTT, 4% glycerol, room temperature, 30 min; GST-TFs on glutathione beads, 16-mer random dsDNA library, 0.1% formaldehyde crosslink after washing; high values mean tight binding
[1] = target: T1, FLI1 (Homo sapiens, UniProt Q01543 1-452); conditions: protein: recombinant; tags: N-terminal GST; dsDNA, one strand shown
T1 sequence: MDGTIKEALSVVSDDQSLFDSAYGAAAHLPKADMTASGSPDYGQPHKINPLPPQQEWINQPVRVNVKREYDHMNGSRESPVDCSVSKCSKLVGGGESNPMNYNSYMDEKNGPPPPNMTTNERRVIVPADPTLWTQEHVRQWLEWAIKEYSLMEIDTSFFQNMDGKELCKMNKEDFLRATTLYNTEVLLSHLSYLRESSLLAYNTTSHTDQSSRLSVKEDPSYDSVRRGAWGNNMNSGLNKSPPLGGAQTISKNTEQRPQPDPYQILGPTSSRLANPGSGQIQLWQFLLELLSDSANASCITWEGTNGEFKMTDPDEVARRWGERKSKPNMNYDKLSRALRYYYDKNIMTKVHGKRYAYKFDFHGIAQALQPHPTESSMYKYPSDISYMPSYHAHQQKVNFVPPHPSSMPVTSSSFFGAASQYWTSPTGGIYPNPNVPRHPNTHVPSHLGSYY
Outline: (§1)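 Binding signal is defined as a hexamer's read frequency for one factor over its frequency for the tag-only sample. To obtain reads, GST-fused human transcription factors were expressed in yeast, captured on glutathione beads, barcoded with DNA and pooled with that sample. Pools met 200 nmole of a 16-mer random double-stranded DNA library in Tris/NaCl/DTT/glycerol buffer for 30 min at room temperature before washing, 0.1% formaldehyde crosslinking, proximity ligation (BsaI/T4 ligase, 1 h, 37 °C), PCR and Illumina NextSeq500 sequencing.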

[2] = target: T2, ELK1 (Homo sapiens, UniProt P19419 1-428); conditions: protein: recombinant; tags: N-terminal GST; dsDNA, one strand shown
T2 sequence: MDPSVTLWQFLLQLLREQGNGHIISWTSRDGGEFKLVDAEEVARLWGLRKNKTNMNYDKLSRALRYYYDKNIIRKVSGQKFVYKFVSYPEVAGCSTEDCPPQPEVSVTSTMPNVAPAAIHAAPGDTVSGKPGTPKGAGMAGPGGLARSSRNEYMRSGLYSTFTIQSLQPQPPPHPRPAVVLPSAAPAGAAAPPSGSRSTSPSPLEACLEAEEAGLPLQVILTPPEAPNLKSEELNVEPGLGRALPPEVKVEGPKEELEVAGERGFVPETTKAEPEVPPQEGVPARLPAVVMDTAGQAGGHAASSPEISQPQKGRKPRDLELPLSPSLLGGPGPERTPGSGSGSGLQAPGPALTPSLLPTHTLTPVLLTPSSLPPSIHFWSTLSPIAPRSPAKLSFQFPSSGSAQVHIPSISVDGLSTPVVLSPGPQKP
Outline: as §1

[3] = target: T3, GABPA (Homo sapiens, UniProt Q06546 1-454); conditions: protein: recombinant; tags: N-terminal GST; dsDNA, one strand shown
T3 sequence: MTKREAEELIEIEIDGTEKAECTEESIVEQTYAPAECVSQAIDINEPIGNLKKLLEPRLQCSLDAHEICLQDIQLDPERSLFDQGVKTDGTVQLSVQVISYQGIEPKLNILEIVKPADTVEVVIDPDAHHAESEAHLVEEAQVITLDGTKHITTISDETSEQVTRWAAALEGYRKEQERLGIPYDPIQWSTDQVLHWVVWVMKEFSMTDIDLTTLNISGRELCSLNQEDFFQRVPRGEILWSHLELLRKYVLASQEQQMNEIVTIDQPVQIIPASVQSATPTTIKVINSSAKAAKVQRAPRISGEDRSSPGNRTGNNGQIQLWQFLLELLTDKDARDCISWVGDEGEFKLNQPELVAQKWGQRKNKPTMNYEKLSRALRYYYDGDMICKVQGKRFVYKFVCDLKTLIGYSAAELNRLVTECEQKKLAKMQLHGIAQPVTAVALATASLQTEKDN
Outline: as §1

[4] = target: T4, ERG (Homo sapiens, UniProt P11308 1-479); conditions: protein: recombinant; tags: N-terminal GST; dsDNA, one strand shown
T4 sequence: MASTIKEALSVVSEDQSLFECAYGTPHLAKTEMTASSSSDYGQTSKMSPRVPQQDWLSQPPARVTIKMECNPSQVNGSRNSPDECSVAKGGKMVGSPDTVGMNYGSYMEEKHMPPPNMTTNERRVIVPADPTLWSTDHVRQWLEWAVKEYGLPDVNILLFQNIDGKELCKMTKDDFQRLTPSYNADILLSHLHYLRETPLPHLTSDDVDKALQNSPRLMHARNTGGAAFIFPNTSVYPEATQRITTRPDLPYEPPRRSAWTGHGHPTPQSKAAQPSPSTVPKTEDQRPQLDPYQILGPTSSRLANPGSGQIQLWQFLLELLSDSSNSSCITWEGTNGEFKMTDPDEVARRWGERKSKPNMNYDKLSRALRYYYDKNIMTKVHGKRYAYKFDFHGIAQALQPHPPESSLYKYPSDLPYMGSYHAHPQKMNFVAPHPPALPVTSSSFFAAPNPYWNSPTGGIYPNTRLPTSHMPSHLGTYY
Outline: as §1

[5] = target: ELF1 (Homo sapiens, UniProt P32519 1-619); conditions: protein: recombinant; tags: N-terminal GST; dsDNA, one strand shown
Outline: as §1

[6] = target: T5, EHF (Homo sapiens, UniProt Q9NZC4 1-300); conditions: protein: recombinant; tags: N-terminal GST; dsDNA, one strand shown
T5 sequence: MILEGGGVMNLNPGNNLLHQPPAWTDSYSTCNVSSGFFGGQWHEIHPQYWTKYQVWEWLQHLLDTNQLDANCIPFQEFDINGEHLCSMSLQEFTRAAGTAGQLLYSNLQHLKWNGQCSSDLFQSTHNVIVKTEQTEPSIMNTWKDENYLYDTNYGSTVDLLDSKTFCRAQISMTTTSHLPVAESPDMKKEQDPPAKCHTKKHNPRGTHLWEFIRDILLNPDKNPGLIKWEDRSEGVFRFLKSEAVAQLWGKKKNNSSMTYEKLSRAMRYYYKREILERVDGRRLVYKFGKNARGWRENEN
Outline: as §1

[7] = target: SPI1 (Homo sapiens, UniProt P17947 1-270); conditions: protein: recombinant; tags: N-terminal GST; dsDNA, one strand shown
Outline: as §1

[8] = target: SPIB (Homo sapiens, UniProt Q01892 1-262); conditions: protein: recombinant; tags: N-terminal GST; dsDNA, one strand shown
Outline: as §1

[9] = target: T6, ELK3 (Homo sapiens, UniProt P41970 1-407); conditions: protein: recombinant; tags: N-terminal GST; dsDNA, one strand shown
T6 sequence: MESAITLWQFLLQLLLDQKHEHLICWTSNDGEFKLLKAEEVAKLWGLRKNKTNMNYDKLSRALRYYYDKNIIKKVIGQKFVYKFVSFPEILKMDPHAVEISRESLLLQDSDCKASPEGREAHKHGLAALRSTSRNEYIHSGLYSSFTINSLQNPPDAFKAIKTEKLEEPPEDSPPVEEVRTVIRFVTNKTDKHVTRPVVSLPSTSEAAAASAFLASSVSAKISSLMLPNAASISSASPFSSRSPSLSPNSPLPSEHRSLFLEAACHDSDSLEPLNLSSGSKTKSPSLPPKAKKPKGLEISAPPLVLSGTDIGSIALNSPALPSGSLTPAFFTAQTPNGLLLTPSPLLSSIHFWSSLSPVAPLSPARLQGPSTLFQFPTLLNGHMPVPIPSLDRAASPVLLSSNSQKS
Outline: as §1

[10] = target: T7, FEV (Homo sapiens, UniProt Q99581 1-238); conditions: protein: recombinant; tags: N-terminal GST; dsDNA, one strand shown
T7 sequence: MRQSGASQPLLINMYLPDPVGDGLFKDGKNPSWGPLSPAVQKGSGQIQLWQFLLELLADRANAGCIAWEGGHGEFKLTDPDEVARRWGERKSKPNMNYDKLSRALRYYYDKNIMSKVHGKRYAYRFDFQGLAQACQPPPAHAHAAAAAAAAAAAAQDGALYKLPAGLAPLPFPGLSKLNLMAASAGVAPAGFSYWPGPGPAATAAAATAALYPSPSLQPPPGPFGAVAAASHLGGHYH
Outline: as §1

[11] = target: ETV5 (Homo sapiens, UniProt P41161 1-510); conditions: protein: recombinant; tags: N-terminal GST; dsDNA, one strand shown
Outline: as §1

[12] = target: HSF1 (Homo sapiens, UniProt Q00613 1-529); conditions: protein: recombinant; tags: N-terminal GST; chain copies: 3; dsDNA, one strand shown
Outline: as §1

[13] = target: T8, SPIC (Homo sapiens, UniProt Q8N5J4 1-248); conditions: protein: recombinant; tags: N-terminal GST; dsDNA, one strand shown
T8 sequence: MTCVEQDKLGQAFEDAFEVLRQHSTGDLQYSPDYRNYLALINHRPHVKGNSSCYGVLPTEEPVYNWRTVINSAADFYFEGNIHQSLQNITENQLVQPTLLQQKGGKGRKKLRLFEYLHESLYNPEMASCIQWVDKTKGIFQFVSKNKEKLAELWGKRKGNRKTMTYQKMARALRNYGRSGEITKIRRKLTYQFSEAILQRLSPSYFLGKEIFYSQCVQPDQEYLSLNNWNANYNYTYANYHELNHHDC
Outline: as §1

[14] = target: ELF4 (Homo sapiens, UniProt Q99607 1-663); conditions: protein: recombinant; tags: N-terminal GST; dsDNA, one strand shown
Outline: as §1

[15] = target: T9, ELK4 (Homo sapiens, UniProt P28324-2 1-405); conditions: protein: recombinant; tags: N-terminal GST; dsDNA, one strand shown
T9 sequence: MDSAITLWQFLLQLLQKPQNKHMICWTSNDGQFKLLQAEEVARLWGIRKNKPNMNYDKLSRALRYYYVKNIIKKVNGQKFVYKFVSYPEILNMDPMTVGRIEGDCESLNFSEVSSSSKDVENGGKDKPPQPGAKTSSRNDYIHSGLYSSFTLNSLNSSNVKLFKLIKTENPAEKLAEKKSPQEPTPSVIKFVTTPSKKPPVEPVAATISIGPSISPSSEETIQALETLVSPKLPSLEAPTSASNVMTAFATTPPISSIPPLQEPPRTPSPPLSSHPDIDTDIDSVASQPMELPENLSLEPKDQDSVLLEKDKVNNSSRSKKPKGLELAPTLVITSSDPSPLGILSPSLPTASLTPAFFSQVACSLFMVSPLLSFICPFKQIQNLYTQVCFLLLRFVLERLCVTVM
Outline: as §1

[16] = target: T10, ETV2 (Homo sapiens, UniProt O00321 1-342); conditions: protein: recombinant; tags: N-terminal GST; dsDNA, one strand shown
T10 sequence: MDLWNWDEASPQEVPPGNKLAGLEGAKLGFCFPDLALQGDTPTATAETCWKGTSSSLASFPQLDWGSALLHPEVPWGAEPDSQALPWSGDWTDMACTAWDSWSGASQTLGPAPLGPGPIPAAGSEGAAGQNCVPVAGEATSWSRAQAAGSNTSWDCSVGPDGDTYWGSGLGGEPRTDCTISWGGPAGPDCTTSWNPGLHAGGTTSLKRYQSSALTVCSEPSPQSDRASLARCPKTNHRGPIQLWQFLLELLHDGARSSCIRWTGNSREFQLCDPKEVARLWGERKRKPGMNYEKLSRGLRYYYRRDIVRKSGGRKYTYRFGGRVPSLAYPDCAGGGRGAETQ
Outline: as §1

[17] = target: T11, ELF3 (Homo sapiens, UniProt P78545 1-371); conditions: protein: recombinant; tags: N-terminal GST; dsDNA, one strand shown
T11 sequence: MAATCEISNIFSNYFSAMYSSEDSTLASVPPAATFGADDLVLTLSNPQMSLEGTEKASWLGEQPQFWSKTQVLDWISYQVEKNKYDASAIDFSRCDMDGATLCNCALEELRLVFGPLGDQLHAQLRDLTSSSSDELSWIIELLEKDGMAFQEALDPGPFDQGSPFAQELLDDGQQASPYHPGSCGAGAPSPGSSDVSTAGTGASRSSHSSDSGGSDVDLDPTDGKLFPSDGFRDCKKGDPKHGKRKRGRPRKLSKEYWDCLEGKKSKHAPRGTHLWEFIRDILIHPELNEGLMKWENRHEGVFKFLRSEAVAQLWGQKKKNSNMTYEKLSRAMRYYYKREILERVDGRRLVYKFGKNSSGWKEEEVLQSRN
Outline: as §1

[18] = target: CRX (Homo sapiens, UniProt O43186 1-299); conditions: protein: recombinant; tags: N-terminal GST; dsDNA, one strand shown
Outline: as §1

[19] = target: ETV1 (Homo sapiens, UniProt P50549 1-477); conditions: protein: recombinant; tags: N-terminal GST; dsDNA, one strand shown
Outline: as §1

Chain of ETV5 (P41161 whole entry): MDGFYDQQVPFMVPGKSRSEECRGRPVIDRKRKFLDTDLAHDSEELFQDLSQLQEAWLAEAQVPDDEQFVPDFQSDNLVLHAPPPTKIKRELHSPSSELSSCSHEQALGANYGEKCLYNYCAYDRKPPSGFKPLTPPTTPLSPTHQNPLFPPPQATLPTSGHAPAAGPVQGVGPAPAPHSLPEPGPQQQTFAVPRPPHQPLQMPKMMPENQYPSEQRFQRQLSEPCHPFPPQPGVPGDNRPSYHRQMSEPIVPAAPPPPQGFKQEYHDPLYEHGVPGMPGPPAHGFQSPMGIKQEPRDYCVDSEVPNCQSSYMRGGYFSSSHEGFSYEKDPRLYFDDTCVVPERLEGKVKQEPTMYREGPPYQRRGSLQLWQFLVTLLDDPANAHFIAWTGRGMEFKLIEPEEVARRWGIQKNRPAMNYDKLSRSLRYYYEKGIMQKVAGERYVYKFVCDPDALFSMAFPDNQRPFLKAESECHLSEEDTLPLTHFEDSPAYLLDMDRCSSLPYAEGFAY
Chain of CRX (O43186 whole entry): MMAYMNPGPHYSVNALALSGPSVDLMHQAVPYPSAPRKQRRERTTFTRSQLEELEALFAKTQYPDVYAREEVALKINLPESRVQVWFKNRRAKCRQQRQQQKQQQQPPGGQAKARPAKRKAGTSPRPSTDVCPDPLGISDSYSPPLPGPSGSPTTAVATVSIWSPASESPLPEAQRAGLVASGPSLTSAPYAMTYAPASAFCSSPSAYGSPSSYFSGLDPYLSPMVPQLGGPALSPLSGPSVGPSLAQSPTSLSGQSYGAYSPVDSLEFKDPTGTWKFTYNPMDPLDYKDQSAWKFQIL
Chain of ETV1 (P50549 whole entry): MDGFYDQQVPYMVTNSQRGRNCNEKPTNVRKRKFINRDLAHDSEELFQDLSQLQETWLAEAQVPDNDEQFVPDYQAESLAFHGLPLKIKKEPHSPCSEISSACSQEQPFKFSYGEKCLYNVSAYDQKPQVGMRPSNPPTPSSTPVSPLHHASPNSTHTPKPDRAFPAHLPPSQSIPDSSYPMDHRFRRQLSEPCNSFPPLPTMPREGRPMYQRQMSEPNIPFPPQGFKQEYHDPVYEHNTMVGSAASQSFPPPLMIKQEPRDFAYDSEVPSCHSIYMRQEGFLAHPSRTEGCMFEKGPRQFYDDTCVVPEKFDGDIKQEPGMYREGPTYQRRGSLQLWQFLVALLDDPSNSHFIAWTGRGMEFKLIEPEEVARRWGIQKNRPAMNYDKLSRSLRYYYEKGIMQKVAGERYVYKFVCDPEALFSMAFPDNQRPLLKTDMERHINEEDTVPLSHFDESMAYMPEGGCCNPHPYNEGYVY
Chain of SPIB (Q01892 whole entry): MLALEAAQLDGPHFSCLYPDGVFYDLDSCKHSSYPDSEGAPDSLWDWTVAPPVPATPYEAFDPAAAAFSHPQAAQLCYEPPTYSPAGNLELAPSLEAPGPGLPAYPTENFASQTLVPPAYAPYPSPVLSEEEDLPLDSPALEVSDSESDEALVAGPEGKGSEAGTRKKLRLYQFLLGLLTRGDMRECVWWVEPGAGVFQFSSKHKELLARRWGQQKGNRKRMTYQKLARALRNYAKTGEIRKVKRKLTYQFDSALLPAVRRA
Chain of ELF4 (Q99607 whole entry): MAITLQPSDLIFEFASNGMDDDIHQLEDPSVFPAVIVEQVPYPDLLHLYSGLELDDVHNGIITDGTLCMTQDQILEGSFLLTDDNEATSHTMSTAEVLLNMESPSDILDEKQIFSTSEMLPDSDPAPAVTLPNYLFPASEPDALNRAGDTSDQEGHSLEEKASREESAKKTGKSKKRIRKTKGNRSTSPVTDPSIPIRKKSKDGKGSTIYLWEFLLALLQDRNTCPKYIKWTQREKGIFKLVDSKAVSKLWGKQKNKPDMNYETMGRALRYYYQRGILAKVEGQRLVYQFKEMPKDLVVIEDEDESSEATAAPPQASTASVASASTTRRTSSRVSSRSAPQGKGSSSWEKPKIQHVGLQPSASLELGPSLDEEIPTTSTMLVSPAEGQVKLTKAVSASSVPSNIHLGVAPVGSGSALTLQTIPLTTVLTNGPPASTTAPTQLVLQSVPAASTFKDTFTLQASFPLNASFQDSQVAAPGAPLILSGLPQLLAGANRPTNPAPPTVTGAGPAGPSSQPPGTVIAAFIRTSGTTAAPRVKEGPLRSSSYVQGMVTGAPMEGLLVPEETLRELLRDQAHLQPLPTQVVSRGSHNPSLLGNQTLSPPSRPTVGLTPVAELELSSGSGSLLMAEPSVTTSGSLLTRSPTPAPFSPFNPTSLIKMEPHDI
Chain of HSF1 (Q00613 whole entry): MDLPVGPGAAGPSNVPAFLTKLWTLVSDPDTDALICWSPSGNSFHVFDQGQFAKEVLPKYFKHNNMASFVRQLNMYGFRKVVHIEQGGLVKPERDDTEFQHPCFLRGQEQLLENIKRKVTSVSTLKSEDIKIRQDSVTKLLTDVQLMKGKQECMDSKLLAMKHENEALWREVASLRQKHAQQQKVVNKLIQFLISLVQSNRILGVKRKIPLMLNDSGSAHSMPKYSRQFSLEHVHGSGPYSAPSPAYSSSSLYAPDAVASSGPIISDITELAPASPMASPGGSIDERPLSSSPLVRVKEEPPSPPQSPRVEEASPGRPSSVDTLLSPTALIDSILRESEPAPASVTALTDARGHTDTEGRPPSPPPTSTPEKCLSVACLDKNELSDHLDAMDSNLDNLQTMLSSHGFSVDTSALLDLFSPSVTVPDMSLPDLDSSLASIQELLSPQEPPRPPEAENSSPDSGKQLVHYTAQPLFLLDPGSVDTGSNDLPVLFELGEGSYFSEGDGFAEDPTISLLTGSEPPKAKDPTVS
Chain of ELF1 (P32519 whole entry): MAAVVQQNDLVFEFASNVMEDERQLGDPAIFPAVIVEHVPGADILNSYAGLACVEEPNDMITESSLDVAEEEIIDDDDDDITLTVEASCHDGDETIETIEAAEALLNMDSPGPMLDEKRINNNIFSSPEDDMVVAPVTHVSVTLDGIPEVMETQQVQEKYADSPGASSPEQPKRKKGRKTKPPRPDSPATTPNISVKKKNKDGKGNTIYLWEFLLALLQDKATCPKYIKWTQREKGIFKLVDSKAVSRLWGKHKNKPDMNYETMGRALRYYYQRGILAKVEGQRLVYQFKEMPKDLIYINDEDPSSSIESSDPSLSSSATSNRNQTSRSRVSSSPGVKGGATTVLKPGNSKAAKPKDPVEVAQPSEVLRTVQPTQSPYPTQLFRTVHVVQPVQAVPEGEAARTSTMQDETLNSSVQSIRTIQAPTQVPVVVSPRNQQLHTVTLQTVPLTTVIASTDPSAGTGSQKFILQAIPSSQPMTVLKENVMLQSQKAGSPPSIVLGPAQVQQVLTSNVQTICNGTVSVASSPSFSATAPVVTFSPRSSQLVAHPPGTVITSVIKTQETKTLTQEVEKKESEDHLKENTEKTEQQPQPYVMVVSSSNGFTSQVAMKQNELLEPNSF

Question: TGGTTT was tested. Which binding signal [1] did it give?
Answer: 1.6 fold enrichment (6-mer frequency, TF over GST control)

Question: What about the binding signal [2] of the same sequence?
Answer: 1.44 fold enrichment (6-mer frequency, TF over GST control)

Question: And the binding signal [3]?
Answer: 1.55 fold enrichment (6-mer frequency, TF over GST control)

Question: What about the binding signal [4] of the same sequence?
Answer: 1.51 fold enrichment (6-mer frequency, TF over GST control)

Question: What about the binding signal [5] of the same sequence?
Answer: 1.58 fold enrichment (6-mer frequency, TF over GST control)

Question: What about the binding signal [6] of the same sequence?
Answer: 1.48 fold enrichment (6-mer frequency, TF over GST control)

Question: And the binding signal [7]?
Answer: 1.66 fold enrichment (6-mer frequency, TF over GST control)

Question: And the binding signal [8]?
Answer: 1.43 fold enrichment (6-mer frequency, TF over GST control)

Question: And the binding signal [9]?
Answer: 1.6 fold enrichment (6-mer frequency, TF over GST control)

Question: And the binding signal [10]?
Answer: 1.54 fold enrichment (6-mer frequency, TF over GST control)

Question: What about the binding signal [11] of the same sequence?
Answer: 1.71 fold enrichment (6-mer frequency, TF over GST control)

Question: And the binding signal [12]?
Answer: 1.4 fold enrichment (6-mer frequency, TF over GST control)

Question: And the binding signal [13]?
Answer: 1.67 fold enrichment (6-mer frequency, TF over GST control)

Question: And the binding signal [14]?
Answer: 1.54 fold enrichment (6-mer frequency, TF over GST control)

Question: And the binding signal [15]?
Answer: 1.52 fold enrichment (6-mer frequency, TF over GST control)

Question: And the binding signal [16]?
Answer: 1.34 fold enrichment (6-mer frequency, TF over GST control)

Question: And the binding signal [17]?
Answer: 1.5 fold enrichment (6-mer frequency, TF over GST control)

Question: And the binding signal [18]?
Answer: 1.5 fold enrichment (6-mer frequency, TF over GST control)

Question: And the binding signal [19]?
Answer: 1.69 fold enrichment (6-mer frequency, TF over GST control)
